Only some compounds are listed: those with a hit (about 18% of all), similar ones and a draw of the others.
Gal4-VP16 FLuc: Gal4-VP16 reporter inhibition counter-screen | Potency, µM (series often up to 53.6 µM), without a hit: at the highest dose activity, negative = inhibition, most hits filed as inhibitors | 310,000 compounds, 3.5% hits | AID 2546 | Drosophila S2 Gal4-VP16 UAS-luciferase, luminescence, 20 h;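 also: Gal4-VP16 expression switched on by copper sulfate through the metallothionein promoter; potency is read from the fitted curve at half-maximal effect; nearly all actives have a fitted effect of over 50% in size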
IL1B secr inh: blocks inflammasome-driven IL-1 beta release | THP-1 LPS/ATP IL-1B secretion, AlphaLISA, 16 h; active compounds read low | activity change, % at 57.5 µM | 360,000 compounds, 4.7% hits; in the data active = activity change below about -50%; inconclusive = mostly about -30% to -49%
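Secreted IL-1B measured by AlphaLISA bead assay after 16 h compound exposure of THP-1 cells; compounds (final up to 57.5 uM) added 1 h before LPS (250 ng/mL) and ATP (1.25 mM) stimulation; lower signal means less secretion.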
TDP1 cell CPT: growth inhibition of DT40 Tdp1-/-;hTDP1 cells with camptothecin (screen for TDP1 inhibitors). chicken DT40 Tdp1-/-;hTDP1 cells + 20 nM CPT, ATP luminescence, 48 h. AID 686979. Potency, µM (doses to about 46.2 µM), without a hit: at the top dose activity change, negative = growth inhibition, usual class: inhibitors. 420,000 compounds, 12% hits; also: potency is read from the fitted curve at half-maximal effect; nearly all actives have a fitted effect of over 55% in size
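Chicken DT40 Tdp1-/- cells stably complemented with human TDP1 were seeded at 400 cells/well in medium containing 20 nM camptothecin, exposed to pin-transferred compounds, and grown at 37 °C for at least 48 hr. Viability was read as ATP luminescence.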
TDP1 cell noCPT: qHTS for Inhibitors of human tyrosyl-DNA phosphodiesterase 1 (TDP1): qHTS in cells in absence of CPT; DT40 Tdp1-/- hTDP1 cells, no CPT, ATP luminescence, 48 h; Potency, µM (top dose mostly 46.2 µM), for the others: at the top dose activity change, negative = growth inhibition, usual class: inhibitors; 420,000 compounds, 15% hits; also: potency is read from the fitted curve at half-maximal effect; nearly all actives have a fitted effect of over 55% in size
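Seeded 400 DT40-hTDP1 cells/well (vehicle DMSO, no 20 nM CPT); pinned compounds; ≥48 hr at 37 °C; CellTiter-Glo luminescence as viability measure.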
LDHA inh: inhibitors of human lactate dehydrogenase A; purified LDHA, NADH/diaphorase-resazurin fluorescence; active compounds read low; activity change, % (values are at about 110 or 230 µM); 480,000 compounds, 0.15% hits; AID 1347041; in the data active = activity change below about -30%; inconclusive = mostly about -25% to -30%;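 also: plate controls were DMSO wells for no effect and wells without enzyme for full effect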
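Enzyme activity of human lactate dehydrogenase 5 (2 nM; 0.06 mM NADH, 0.2 mM pyruvate, 5 min, RT) is measured via a resazurin/diaphorase fluorescence readout of residual NADH.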
RORg inh: blocks mouse ROR gamma transcriptional activity. P51450. Drosophila S2 Gal4-RORgamma UAS-luciferase reporter, 20 h. Potency, µM (top dose mostly 53.6 µM), for the others: at the highest dose activity change, negative = inhibition, actives largely listed as inhibitors. 310,000 compounds, 5.4% hits. AID 2551; also: potency is read from the fitted curve at half-maximal effect; nearly all actives have a fitted effect of over 60% in size
Target sequence (P51450 whole entry, looked up, the tested form may be a part): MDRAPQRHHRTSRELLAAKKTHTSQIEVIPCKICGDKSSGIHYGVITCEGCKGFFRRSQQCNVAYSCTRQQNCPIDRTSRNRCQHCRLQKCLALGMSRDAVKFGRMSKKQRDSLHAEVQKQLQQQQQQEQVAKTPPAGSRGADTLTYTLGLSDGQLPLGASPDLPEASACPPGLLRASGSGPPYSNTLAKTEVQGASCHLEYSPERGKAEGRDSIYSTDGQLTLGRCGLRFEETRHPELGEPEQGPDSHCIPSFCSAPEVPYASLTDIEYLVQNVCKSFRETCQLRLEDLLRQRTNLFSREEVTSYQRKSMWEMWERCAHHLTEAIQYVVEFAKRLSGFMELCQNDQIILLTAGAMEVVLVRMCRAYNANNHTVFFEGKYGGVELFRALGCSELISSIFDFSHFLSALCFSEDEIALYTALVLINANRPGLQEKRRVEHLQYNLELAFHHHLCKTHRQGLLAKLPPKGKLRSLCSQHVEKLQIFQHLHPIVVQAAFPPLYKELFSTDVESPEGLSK
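Drosophila S2 cells stably expressing Gal4-DBD/mouse RORγ fusion under metallothionein promoter plus UAS-luciferase; compound 1 h, then 700 uM CuSO4 induction for 20 h at ambient temperature; inhibition read as reduced luminescence.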
An asterisk follows results filed as active; ? = inconclusive; nt = not tested or not shown; [ ] = dose if it differs, or a comment. Unless noted, calls follow the shape of the dose curve; as a rule, active = well fitted curve in the direction sought with a large enough effect; inconclusive = small, poorly fitted or top-dose-only effect, or another doubt; inactive = no such curve, though single readings can be large; an effect the other way counts as inactive or inconclusive. Unless noted, % is scaled to controls: 0 for no effect and ±100 for the full control effect.

SMILES	Gal4-VP16 FLuc	IL1B secr inh	TDP1 cell CPT	TDP1 cell noCPT	LDHA inh	RORg inh
CC/C=C(/C)C(=O)N1CCC(C(=O)O)CC1	nt	nt	nt	nt	0	nt
COc1ccc2oc(-c3ccc(NC(=O)c4ccc(N5CCOCC5)c([N+](=O)[O-])c4)cc3)nc2c1	-10%	6	?	2.1µM*	-4	27%
CCN1CCN(c2nc(-c3ccncc3)nc3ccccc23)CC1	-6%	nt	nt	nt	nt	-26%
CC(=O)c1c(N2CCN(CCO)CC2)nc(=S)n(-c2ccccc2)c1C	-1%	0	-3%	14%	-2	18%
Clc1ccc(N(CC2CO2)CC2CO2)cc1 (stereo not drawn)	nt	-24	0.46µM*	0.65µM*	2	nt
COc1cc(CNc2ncnc3c2ncn3[C@H]2CN(Cc3cccc(C(F)(F)F)c3)C[C@@H](CO)O2)cc(OC)c1OC	nt	5	18µM*	16µM*	-1	nt
COc1cc(OC)c(NS(=O)(=O)c2c(C(=O)N3CCCCCC3)c(C)n(C)c2C)cc1Cl	nt	nt	?	21µM*	-2	nt
COc1ccc(CCNS(=O)(=O)c2ccc(Cl)cc2)cc1OC	3%	0	-28%	-10%	0	19%
CCN(c1ccccc1)S(=O)(=O)c1ccc(Cl)c(C(=O)N2CCCC2)c1	nt	32	?	15µM*	-3	nt
CCOC(=O)c1ccc(NC(=O)CCS(=O)(=O)c2ccc(Br)s2)cc1	-29%	19	?	18µM*	-3	45%
O=C1C(=Cc2cccc(Cl)c2)CCc2ccccc21	nt	-21	?	21µM*	3	nt
Cn1cc(C=C2C(=O)CC(C)(C)CC2=O)c2ccccc21	-6%	9	-23%	5%	7	1%
CCc1ccc(C(=O)C(C)OC(=O)c2ccc(CO)cc2)cc1 (stereo not drawn)	nt	nt	nt	nt	-17	nt
O=C(NCC(c1ccco1)N1CCN(c2ccccc2)CC1)C1CCCCC1 (stereo not drawn)	nt	-7	?	23µM*	0	nt
C/C(=N\NC(=O)CN1CCCCC1)c1ccccc1O	16µM*	164	?	?	-6	3.5µM*
COc1cc2cc(C(c3nnnn3C(C)(C)C)N3CCc4ccccc4C3)c(=O)[nH]c2cc1OC (stereo not drawn)	-3%	-18	18µM*	?	1	1%
COc1cc(OC)c(OC)cc1CNc1sc2c(c1C(=O)Nc1ccccc1OC)CCC2	nt	nt	21µM*	21µM*	10	nt
CCOC(=O)c1cn(C)nc1S(=O)(=O)N1CCCC1	nt	nt	nt	nt	2	nt
CC(C)S(=O)(=O)c1csc(NC(=O)Nc2cccc([N+](=O)[O-])c2)c1Cl	-22%	-17	16µM*	15µM*	1	?
CC(C)C1N=C2c3ccccc3N=C(SCc3cc(=O)n4cc(Cl)ccc4n3)N2C1=O (stereo not drawn)	-2%	17	?	15µM*	-2	?
CC(C)Cc1ccc(C(C)NC(C)C(=O)NC(N)=O)cc1 (stereo not drawn)	nt	nt	nt	nt	6	nt
CCC[C@@H](CN1CCC[C@H]1CN1C(N)=NC[C@@H]1Cc1ccccc1)N1C[C@@H](Cc2ccccc2)N(CCCC2CCCC2)C1=N	nt	-83*	?	?	0	nt
Cc1ccc(NC(=S)N2CCN(CCN3C(=O)c4cccc5cccc(c45)C3=O)CC2)cc1	?	22	?	?	-11	7.1µM*
Cc1cccc(C(C)C)c1NC(=O)Cc1c[nH]c2ccccc12	nt	nt	nt	nt	6	nt
CCOC(=O)C1(CCOC)CCN(Cc2nc(C(C)C)cs2)CC1	?	38	?	26µM*	-5	-20%
SMILES	Gal4-VP16 FLuc	IL1B secr inh	TDP1 cell CPT	TDP1 cell noCPT	LDHA inh	RORg inh
COc1cccc(CN2CCC2(C)C(=O)Nc2cccc(NS(C)(=O)=O)c2)c1OC (stereo not drawn)	nt	-5	18µM*	23µM*	-7	nt
CC(=O)c1c(N2CCN(Cc3ccc4c(c3)OCO4)CC2)nc(=S)n(-c2ccccc2)c1C	-10%	-2	?	18µM*	-4	6%
CN1C(=O)N(c2cccc(Cl)c2)C(C)(O)CC1(C)C (stereo not drawn)	nt	nt	nt	nt	7	nt
O=C(CCNC(=O)C1CCCC1)NCCc1ccsc1	nt	nt	nt	nt	-3	nt
Cc1ccccc1/C=N/Nc1ccnc2cc(Cl)ccc12	?	-103*	10µM*	?	-10	?
CCCCN1C(=O)C(CC(=O)NCc2cccc3ccccc23)CC(C(=O)N2CCCCCC2)=C1C (stereo not drawn)	nt	-55*	?	?	-5	nt
COc1ccc(S(=O)(=O)Oc2ccc3c(c2)O/C(=C\c2cccnc2)C3=O)cc1	6%	0	?	15µM*	-3	23%
CCCCn1c(N)nc2ccccc21	12%	10	?	?	-5	-14%
Cc1cccc(Cn2nnc3ccccc32)c1O	nt	16	?	-22%	1	nt
CC1(C)c2ssc(=S)c2-c2ccccc2N1C(=O)c1ccco1	6%	0	?	?	-9	-13%
CN1CCN(C(=O)CNc2nc(Cl)nc3nc[nH]c23)CC1	nt	nt	nt	nt	4	nt
CN1C(=O)/C(=C/c2ccccc2F)Sc2ccc(C(=O)NCC3CCCO3)cc21 (stereo not drawn)	-9%	?	23µM*	?	?	16%

High-throughput results from PubChem.
